Test results reported in ChEMBL document CHEMBL2218924, “A broad activity screen in support of a chemogenomic map for kinase signalling research and drug discovery” (Biochem J, 2013).

What was measured:
[1] = biological target: T1, Serine/threonine-protein kinase 17A (Homo sapiens) (UniProt Q9UEE5); details: at 1 µM
T1 sequence (whole entry): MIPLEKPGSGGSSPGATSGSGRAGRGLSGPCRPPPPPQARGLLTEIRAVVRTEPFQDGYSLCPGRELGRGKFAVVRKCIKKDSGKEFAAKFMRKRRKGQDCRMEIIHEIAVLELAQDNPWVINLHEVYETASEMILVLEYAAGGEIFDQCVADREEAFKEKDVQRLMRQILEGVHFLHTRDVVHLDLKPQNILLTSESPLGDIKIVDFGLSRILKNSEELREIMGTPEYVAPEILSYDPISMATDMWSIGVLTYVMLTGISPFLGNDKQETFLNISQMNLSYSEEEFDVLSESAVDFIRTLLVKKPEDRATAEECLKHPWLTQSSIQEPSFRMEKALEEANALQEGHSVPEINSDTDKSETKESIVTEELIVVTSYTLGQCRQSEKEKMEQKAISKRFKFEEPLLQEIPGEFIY

[2] = biological target: T1, Serine/threonine-protein kinase 17A (Homo sapiens); details: at 10 µM
[3] = biological target: T2, Dual specificity tyrosine-phosphorylation-regulated kinase 2 (Homo sapiens) (UniProt Q92630); details: at 1 µM
T2 sequence (whole entry): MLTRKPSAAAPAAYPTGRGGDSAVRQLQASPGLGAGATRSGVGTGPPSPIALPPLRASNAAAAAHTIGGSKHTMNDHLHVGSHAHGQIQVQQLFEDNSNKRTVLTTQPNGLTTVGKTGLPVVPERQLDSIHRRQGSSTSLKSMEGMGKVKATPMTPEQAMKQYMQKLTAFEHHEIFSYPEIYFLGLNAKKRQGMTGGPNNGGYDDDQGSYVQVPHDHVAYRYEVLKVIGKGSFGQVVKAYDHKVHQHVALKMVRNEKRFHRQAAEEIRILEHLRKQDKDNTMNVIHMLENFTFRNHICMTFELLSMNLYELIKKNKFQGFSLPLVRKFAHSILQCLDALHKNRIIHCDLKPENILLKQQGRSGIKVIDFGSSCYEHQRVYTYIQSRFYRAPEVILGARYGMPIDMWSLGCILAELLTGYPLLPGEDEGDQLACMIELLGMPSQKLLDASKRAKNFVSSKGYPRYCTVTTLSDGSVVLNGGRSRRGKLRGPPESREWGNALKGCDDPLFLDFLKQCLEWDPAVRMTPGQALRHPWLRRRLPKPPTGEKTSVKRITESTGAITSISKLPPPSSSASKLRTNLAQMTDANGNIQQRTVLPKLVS

[4] = biological target: T2, Dual specificity tyrosine-phosphorylation-regulated kinase 2 (Homo sapiens); details: at 10 µM
[5] = biological target: T3, Ephrin type-A receptor 1 (Homo sapiens) (UniProt P21709); details: at 1 µM
T3 sequence (whole entry): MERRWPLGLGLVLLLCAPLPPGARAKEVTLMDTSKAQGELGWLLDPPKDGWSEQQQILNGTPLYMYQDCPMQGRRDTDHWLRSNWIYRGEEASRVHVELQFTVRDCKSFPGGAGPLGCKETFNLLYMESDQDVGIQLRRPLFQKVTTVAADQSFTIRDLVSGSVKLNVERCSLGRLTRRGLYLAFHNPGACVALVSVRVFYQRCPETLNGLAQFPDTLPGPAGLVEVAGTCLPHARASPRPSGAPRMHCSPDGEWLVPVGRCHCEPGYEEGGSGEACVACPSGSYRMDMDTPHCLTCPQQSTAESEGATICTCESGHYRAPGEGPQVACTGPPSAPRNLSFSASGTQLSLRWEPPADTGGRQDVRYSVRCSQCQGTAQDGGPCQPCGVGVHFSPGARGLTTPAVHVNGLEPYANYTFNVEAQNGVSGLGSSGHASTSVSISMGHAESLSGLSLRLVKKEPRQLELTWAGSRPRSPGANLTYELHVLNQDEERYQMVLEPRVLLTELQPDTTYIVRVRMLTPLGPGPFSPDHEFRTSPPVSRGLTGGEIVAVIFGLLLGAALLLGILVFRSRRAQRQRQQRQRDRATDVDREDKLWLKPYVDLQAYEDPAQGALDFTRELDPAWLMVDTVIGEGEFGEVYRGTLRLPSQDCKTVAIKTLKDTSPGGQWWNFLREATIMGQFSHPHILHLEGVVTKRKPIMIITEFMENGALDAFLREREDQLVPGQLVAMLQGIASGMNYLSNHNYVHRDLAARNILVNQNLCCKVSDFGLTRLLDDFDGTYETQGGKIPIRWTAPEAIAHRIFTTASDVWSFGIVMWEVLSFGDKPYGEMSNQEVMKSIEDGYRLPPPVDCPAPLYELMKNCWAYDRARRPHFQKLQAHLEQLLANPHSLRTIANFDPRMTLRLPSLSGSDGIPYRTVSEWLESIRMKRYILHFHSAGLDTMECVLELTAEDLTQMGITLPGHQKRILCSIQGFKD

[6] = biological target: T3, Ephrin type-A receptor 1 (Homo sapiens); details: at 10 µM
[7] = biological target: Ephrin type-A receptor 2 (Homo sapiens) (UniProt P29317); details: at 1 µM
[8] = biological target: Ephrin type-A receptor 2 (Homo sapiens) (UniProt P29317); details: at 10 µM
[9] = biological target: T4, Ephrin type-A receptor 3 (Homo sapiens) (UniProt P29320); details: at 1 µM
T4 sequence (whole entry): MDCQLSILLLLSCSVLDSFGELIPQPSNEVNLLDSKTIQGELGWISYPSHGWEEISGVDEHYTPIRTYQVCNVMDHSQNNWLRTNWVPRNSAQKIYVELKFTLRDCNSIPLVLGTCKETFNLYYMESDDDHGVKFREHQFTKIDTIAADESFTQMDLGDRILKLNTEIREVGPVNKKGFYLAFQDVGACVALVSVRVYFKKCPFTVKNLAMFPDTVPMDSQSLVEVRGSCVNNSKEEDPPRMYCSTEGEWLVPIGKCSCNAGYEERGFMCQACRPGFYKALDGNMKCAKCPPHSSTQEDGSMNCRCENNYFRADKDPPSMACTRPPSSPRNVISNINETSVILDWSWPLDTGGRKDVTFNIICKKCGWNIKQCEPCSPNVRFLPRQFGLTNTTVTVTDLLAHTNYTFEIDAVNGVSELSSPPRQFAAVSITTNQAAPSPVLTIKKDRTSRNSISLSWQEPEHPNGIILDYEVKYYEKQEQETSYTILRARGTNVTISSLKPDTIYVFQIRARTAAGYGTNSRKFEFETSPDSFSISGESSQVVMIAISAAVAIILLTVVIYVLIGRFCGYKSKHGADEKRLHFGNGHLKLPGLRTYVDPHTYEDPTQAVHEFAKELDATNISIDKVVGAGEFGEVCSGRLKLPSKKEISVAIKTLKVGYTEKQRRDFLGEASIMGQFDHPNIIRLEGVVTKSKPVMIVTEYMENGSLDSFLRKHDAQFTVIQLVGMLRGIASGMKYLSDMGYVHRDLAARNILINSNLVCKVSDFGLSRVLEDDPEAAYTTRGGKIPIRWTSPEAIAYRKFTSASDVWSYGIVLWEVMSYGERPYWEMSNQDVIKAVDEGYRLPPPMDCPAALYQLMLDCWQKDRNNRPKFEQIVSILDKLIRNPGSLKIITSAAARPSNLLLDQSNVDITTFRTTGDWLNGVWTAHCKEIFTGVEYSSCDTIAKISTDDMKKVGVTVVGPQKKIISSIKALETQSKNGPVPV

[10] = biological target: T4, Ephrin type-A receptor 3 (Homo sapiens); details: at 10 µM
[11] = biological target: Ephrin type-A receptor 4 (Homo sapiens) (UniProt P54764); details: at 1 µM
[12] = biological target: Ephrin type-A receptor 4 (Homo sapiens) (UniProt P54764); details: at 10 µM
[13] = biological target: Ephrin type-A receptor 5 (Homo sapiens) (UniProt P54756); details: at 1 µM
[14] = biological target: Ephrin type-A receptor 5 (Homo sapiens) (UniProt P54756); details: at 10 µM
[15] = biological target: Ephrin type-A receptor 7 (Homo sapiens) (UniProt Q15375); details: at 1 µM
[16] = biological target: Ephrin type-A receptor 7 (Homo sapiens) (UniProt Q15375); details: at 10 µM
[17] = biological target: T5, Ephrin type-A receptor 8 (Homo sapiens) (UniProt P29322); details: at 1 µM
T5 sequence (whole entry): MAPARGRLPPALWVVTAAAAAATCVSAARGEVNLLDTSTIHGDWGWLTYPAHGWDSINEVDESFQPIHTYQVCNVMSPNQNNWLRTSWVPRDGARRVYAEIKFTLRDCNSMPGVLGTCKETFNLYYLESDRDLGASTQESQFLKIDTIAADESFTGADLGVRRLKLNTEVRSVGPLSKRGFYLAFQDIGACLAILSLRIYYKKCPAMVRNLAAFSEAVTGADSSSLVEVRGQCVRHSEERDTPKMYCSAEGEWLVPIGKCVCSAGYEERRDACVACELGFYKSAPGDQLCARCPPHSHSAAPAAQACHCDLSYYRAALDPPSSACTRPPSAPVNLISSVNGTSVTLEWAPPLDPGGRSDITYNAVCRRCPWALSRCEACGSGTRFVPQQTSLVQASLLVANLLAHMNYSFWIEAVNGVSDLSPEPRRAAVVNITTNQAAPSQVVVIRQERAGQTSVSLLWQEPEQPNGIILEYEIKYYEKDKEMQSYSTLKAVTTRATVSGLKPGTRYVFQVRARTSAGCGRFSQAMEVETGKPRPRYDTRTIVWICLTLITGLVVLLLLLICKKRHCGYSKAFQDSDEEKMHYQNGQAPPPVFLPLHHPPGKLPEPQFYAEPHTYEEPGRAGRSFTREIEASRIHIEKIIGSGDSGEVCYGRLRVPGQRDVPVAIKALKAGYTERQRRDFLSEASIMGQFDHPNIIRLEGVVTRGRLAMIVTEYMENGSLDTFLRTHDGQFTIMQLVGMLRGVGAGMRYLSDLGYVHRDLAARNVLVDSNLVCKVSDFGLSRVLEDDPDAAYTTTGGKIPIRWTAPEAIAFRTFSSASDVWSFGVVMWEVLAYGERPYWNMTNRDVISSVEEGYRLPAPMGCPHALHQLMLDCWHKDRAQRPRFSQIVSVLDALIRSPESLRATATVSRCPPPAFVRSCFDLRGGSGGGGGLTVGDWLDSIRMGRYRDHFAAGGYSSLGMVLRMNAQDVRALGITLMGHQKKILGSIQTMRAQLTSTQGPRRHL

[18] = biological target: T5, Ephrin type-A receptor 8 (Homo sapiens); details: at 10 µM
[19] = biological target: T6, Ephrin type-B receptor 1 (Homo sapiens) (UniProt P54762); details: at 1 µM
T6 sequence (whole entry): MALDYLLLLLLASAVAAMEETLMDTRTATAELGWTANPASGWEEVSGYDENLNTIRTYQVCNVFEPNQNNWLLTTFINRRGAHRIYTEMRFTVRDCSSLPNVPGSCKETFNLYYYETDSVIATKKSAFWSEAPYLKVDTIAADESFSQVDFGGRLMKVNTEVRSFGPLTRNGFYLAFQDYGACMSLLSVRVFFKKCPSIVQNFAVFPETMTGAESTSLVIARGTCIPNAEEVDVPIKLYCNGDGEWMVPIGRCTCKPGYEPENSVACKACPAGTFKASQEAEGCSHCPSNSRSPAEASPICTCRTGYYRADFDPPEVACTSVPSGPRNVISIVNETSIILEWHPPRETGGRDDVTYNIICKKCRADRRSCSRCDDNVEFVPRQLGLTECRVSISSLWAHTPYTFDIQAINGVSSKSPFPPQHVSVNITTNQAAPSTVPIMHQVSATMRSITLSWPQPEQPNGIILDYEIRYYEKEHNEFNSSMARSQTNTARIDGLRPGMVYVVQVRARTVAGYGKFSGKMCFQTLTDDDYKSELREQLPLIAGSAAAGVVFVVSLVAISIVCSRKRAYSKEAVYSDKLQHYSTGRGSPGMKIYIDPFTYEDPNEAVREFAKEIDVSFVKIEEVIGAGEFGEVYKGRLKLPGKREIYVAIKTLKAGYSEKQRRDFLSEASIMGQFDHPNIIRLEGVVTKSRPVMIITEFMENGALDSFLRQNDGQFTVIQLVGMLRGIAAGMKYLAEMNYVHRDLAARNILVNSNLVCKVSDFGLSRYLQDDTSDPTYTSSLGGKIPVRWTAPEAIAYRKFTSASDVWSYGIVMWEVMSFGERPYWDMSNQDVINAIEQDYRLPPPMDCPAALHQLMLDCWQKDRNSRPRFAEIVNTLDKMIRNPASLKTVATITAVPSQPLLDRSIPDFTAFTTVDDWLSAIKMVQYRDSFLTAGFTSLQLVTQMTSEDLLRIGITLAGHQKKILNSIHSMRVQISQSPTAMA

Ephrin type-A receptor 7 (Homo sapiens), sequence (Q15375 28-998 limits assumed): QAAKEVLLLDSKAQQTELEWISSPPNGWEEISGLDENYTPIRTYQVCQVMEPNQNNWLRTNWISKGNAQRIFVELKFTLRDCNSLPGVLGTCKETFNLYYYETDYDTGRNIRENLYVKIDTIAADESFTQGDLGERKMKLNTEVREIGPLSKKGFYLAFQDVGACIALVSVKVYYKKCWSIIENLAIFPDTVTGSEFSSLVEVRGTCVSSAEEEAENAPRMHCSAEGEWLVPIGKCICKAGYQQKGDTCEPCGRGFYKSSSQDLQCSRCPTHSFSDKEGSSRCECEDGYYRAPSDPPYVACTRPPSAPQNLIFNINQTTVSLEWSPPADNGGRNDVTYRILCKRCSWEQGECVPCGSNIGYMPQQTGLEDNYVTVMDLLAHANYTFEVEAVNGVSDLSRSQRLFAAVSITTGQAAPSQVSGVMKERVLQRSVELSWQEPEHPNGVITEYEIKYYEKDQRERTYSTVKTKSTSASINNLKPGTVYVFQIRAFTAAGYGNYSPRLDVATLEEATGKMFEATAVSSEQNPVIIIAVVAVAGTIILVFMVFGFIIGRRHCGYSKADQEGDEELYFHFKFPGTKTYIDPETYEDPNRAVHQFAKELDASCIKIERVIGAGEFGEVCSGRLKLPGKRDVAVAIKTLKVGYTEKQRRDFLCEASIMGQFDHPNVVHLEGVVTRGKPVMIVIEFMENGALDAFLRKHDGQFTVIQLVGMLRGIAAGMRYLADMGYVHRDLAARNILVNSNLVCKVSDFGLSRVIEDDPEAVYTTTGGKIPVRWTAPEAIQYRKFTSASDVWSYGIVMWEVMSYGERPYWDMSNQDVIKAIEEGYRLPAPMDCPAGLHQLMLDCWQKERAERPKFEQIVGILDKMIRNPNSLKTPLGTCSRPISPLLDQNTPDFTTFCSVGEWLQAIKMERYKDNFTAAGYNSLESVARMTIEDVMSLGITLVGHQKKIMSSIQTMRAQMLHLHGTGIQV
Ephrin type-A receptor 4 (Homo sapiens), sequence (P54764 whole entry): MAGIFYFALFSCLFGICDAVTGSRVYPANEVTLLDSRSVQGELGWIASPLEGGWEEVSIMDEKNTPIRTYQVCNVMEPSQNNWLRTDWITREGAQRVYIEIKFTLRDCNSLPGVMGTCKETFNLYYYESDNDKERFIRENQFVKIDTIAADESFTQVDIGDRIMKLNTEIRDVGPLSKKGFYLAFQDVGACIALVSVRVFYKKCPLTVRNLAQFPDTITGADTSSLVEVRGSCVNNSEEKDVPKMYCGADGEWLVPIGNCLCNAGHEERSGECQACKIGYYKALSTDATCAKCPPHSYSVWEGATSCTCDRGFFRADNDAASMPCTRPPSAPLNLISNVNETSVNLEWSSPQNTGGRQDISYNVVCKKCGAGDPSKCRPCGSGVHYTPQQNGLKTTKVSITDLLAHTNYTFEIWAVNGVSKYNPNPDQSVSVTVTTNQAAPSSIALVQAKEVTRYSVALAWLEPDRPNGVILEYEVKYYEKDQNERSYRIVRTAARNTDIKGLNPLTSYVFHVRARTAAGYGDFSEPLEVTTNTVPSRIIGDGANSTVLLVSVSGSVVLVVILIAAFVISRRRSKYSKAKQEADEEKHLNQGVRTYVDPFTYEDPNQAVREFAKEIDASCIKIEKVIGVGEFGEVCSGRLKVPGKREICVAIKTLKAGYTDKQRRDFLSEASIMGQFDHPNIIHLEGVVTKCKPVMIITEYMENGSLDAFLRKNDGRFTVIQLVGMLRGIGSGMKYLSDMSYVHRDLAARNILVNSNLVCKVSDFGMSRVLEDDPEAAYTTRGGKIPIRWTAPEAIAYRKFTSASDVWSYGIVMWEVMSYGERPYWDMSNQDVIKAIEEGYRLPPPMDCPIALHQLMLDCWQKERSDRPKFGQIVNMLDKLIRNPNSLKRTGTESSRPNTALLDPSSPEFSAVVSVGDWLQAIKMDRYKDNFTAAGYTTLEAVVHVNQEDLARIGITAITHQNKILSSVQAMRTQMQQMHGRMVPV
Ephrin type-A receptor 5 (Homo sapiens), sequence (P54756 whole entry): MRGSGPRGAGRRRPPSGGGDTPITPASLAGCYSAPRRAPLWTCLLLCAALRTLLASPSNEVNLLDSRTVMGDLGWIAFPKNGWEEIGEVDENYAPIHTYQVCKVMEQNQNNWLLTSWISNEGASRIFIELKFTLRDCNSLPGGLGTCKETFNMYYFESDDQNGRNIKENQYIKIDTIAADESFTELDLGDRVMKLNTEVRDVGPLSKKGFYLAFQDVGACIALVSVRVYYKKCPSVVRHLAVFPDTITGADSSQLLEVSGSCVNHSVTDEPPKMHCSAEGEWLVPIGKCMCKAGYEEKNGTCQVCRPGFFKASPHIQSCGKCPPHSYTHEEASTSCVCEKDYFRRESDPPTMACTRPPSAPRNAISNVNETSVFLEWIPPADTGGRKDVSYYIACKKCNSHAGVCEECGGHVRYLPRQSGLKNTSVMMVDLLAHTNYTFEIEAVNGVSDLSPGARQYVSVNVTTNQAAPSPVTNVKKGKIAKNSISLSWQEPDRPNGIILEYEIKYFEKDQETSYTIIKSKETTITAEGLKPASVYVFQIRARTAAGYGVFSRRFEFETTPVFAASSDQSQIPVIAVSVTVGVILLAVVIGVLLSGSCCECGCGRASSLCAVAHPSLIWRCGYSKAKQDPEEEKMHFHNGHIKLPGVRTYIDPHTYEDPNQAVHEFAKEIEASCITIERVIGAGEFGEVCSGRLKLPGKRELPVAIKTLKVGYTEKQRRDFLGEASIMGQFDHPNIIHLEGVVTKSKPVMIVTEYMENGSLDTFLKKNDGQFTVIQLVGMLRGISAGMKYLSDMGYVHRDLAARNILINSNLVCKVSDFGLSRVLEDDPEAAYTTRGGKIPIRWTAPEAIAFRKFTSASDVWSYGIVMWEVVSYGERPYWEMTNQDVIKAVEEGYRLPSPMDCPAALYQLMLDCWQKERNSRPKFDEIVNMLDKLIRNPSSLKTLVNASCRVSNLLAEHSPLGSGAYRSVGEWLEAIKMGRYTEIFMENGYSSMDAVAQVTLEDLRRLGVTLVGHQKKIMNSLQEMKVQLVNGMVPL
Ephrin type-A receptor 2 (Homo sapiens), sequence (P29317 whole entry): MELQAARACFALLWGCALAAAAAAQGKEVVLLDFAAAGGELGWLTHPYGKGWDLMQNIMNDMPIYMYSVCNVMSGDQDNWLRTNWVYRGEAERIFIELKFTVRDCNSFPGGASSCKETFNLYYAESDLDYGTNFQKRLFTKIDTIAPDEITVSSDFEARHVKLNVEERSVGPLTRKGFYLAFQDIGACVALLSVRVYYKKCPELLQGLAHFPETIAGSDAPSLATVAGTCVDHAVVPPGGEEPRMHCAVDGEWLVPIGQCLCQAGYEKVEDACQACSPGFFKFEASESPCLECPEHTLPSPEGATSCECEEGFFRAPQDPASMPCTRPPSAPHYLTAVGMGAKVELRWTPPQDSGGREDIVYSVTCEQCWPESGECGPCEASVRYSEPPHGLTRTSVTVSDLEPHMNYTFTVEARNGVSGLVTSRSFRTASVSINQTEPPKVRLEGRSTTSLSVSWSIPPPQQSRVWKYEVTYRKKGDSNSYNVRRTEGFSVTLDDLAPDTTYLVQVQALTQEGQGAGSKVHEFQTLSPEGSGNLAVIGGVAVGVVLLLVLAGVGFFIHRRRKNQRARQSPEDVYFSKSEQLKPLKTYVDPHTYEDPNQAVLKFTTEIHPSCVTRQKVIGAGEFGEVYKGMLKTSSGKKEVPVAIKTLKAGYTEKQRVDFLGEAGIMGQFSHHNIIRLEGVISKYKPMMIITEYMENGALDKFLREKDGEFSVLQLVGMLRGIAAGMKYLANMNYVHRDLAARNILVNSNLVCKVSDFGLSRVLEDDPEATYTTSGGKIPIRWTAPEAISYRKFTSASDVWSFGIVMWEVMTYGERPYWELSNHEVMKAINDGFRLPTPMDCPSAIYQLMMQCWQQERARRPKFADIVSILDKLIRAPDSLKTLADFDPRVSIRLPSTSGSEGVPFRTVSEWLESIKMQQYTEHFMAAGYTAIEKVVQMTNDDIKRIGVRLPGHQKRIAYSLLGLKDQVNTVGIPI

| Compound | residual activity [1] | residual activity [2] | residual activity [3] | residual activity [4] | residual activity [5] | residual activity [6] | residual activity [7] | residual activity [8] | residual activity [9] | residual activity [10] | residual activity [11] | residual activity [12] | residual activity [13] | residual activity [14] | residual activity [15] | residual activity [16] | residual activity [17] | residual activity [18] | residual activity [19] |
| --- | --- | --- | --- | --- | --- | --- | --- | --- | --- | --- | --- | --- | --- | --- | --- | --- | --- | --- | --- |
| O=c1[nH]c2ccccc2n1C1CCN(Cc2ccc(-c3nc4cc5[nH]cnc5cc4nc3-c3ccccc3)cc2)CC1 | 126% | 112% | 111% | 98% | 102% | 90% | 103% | 95% | 112% | 76% | 112% | 81% | 114% | 99% | 97% | 93% | 108% | 104% | 93% |
| COC(=O)[C@@]1(O)C[C@H]2O[C@]1(C)n1c3ccccc3c3c4c(c5c6ccccc6n2c5c31)C(=O)NC4 | 0% | 1% | 2% | -4% | 3% | 0% | 44% | 8% | 42% | 5% | 83% | 43% | 66% | 13% | 32% | 4% | 78% | 40% | 39% |
